The list is not random: actives were taken first. Their share in the collection is about 4.8%.
USP2a block – inhibitors of human ubiquitin-specific protease USP2a; O75604; USP2 core, Ub-CHOP2 coupled fluorogenic reporter, 485/531; Potency, µM (top dose mostly 38.3 µM), usual class: inhibitors; hit rate 0.01% among 330,000
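Cell-free coupled assay: 10nM USP2 core preincubated 30min RT with compound in Tris-HCl pH 8.0/CaCl2/CHAPS buffer, then 25nM Ub-CHOP2 and 25nM reporter substrate; fluorescence (Ex 485/Em 531) read after 60min RT, normalized to NEM inhibition, concentration-response curves fitted.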
USP1 inh – inhibitors of human USP1/UAF1 deubiquitinase. O94782. recombinant USP1/UAF1, Ub-Rhodamine cleavage fluorescence. Potency, µM (titrated, usually from 57.1 µM), actives largely listed as inhibitors. hit rate 0.23% among 390,000; note: nearly all actives have a fitted effect of over 60% in size
Target sequence (O94782 whole entry, looked up): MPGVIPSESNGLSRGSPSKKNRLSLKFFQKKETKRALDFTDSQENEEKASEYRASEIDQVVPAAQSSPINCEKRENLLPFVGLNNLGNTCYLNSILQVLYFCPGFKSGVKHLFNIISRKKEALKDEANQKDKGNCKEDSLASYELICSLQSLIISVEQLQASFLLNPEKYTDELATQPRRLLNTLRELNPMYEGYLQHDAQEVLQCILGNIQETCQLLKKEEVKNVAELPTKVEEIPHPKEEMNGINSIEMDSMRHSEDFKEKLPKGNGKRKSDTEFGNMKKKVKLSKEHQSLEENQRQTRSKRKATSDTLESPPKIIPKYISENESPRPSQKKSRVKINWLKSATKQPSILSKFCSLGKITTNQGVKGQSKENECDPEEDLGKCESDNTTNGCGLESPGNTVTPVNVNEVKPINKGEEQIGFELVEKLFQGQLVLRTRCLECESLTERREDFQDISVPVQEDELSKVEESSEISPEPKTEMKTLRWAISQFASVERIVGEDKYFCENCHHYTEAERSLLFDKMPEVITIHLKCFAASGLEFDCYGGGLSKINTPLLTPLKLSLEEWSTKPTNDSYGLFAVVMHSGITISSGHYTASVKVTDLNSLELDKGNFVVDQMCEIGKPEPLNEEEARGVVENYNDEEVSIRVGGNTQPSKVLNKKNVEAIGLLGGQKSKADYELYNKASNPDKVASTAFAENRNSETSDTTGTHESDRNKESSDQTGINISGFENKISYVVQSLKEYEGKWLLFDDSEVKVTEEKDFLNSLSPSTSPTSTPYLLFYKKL
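High-throughput fluorogenic screen: 1nM USP1/UAF1 complex, Ub-Rho substrate 150nM final, 50mM HEPES pH 7.8 with 0.5mM EDTA, 0.1 mg/ml BSA, 1mM TCEP and 0.01% Tween-20.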
IL1B secr inh – inhibitors of inflammasome signaling (IL-1 beta secretion). THP-1 LPS/ATP IL-1B secretion, AlphaLISA, 16 h; hits give low values. hit rate 4.7% among 360,000. activity change, % at 57.5 µM; in the data active = activity change below about -50%; inconclusive = mostly about -30% to -49%
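Secreted IL-1B measured by AlphaLISA bead assay after 16 h compound exposure of THP-1 cells; compounds (final up to 57.5 uM) added 1 h before LPS (250 ng/mL) and ATP (1.25 mM) stimulation; lower signal means less secretion.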
ATXN2 expr inh – reduces ATXN2 reporter expression in HEK-293 cells. HEK-293 ATXN2-luciferase reporter, luminescence, 24 h. Potency, µM (titrated, usually from 57 µM), hits mostly inhibitors. hit rate 0.72% among 360,000. AID 1745845; note: nearly all actives have a fitted effect of over 55% in size
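ATXN2-luciferase reporter cells (luciferase flanked by upstream and downstream ATXN2 gene portions) were treated 24 h at 37 °C with compounds at up to 57 uM. SteadyGlo luminescence gave expression; GF-AFC fluorescence gave viability.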
ATXN viability – viability counter-screen for ATXN expression inhibitors; S2 cells (HEK-293 line with an ATXN2-luciferase reporter) viability, CellTiter-Fluor protease fluorescence, 24 h; Potency, µM (highest dose often 56.7 µM), most hits filed as cytotoxic; hit rate 0.49% among 400,000; note: nearly all actives have a fitted effect of over 40% in size
Of the large screens only hits and unclear results are named; the others gave an inactive call. Unless noted, calls come from the whole dose curve; as a rule, active = well fitted curve in the direction sought with a large enough effect; inconclusive = small, poorly fitted or top-dose-only effect, or another doubt; inactive = no such curve, though single readings can be large; an effect the other way counts as inactive or inconclusive.

COC(=O)[C@@]12C[C@@H](CC(=O)NCc3ccccc3)C(=O)N(Cc3cccc4ccccc34)C1=CCC(C)(C)C2	IL1B secr inh -82.8 (no result: USP2a block, USP1 inh, ATXN2 expr inh, ATXN viability)
CCc1cc(C(=O)Nc2cc(S(=O)(=O)N3CCCCC3)ccc2N2CCN(C)CC2)sc1C	IL1B secr inh -70, ATXN viability inconclusive (no result: USP2a block, ATXN2 expr inh)
Cc1ccc(C)c(NS(=O)(=O)c2cc(C(=O)NCc3ccccn3)ccc2C)c1	none
O=C(CNCCC1=CCCCC1)Nc1ccc(N2CCCCCC2)cc1	IL1B secr inh -86.6, ATXN2 expr inh inconclusive (no result: ATXN viability)
CC[C@@H](C(=O)[C@@H](C)[C@@H](O)[C@H](C)CCc1ccc(C)c(O)c1C(=O)O)[C@H]1O[C@](CC)([C@H]2CC[C@](O)(CC)[C@H](C)O2)C[C@@H]1C	IL1B secr inh -92, ATXN2 expr inh 20µM, ATXN viability 13µM
O=C(NCC(c1ccco1)N1CCc2ccccc2C1)c1ccc(Cl)c([N+](=O)[O-])c1 (stereo not given)	IL1B secr inh -83
C=CCn1c(CSc2ccccc2[N+](=O)[O-])n[nH]c1=S	none
CCCn1c(CC)nc([N+](=O)[O-])c1S(=O)(=O)c1ccccc1	IL1B secr inh -104, ATXN2 expr inh inconclusive (no result: ATXN viability)
Cc1cc(C)cc(NC(=S)NCCSc2ccc(Cl)cc2)c1	IL1B secr inh -202.0, ATXN2 expr inh inconclusive
COc1cc(CC(=O)N2CCN(S(=O)(=O)c3ccc(C)cc3)CC2)cc(OC)c1OC	none (no result: ATXN2 expr inh)
O=C(Nc1nc2c(s1)CN(Cc1ccccc1)CC2)C1CCC1	none (no result: ATXN viability)
CC1CCc2c(c3ccccc3n2C(=O)CCl)C1 (stereo not given)	USP1 inh inconclusive, IL1B secr inh -59.9
O=C(c1ccco1)N1CCN(c2nc(C3CC3)nc3c2nnn3Cc2ccccc2Cl)CC1	IL1B secr inh -77
Cc1ccc(NC(=O)Cn2c(-c3cncs3)nc3ccccc32)cc1Br	none (no result: USP2a block, IL1B secr inh)
Cc1ccc(-n2c(Cc3ccccc3)n[nH]c2=S)c(C)c1	IL1B secr inh -67
COc1ccc(C2CC(=O)C(C(c3ccc(O)cc3)C3C(=O)CC(c4ccc(OC)cc4)CC3=O)C(=O)C2)cc1 (stereo not given)	none (no result: USP1 inh, IL1B secr inh, ATXN2 expr inh, ATXN viability)
CN(C)c1ccc(/C=C/c2ccc3c4ccccc4ccc3[n+]2-c2ccccc2)cc1	USP1 inh inconclusive, IL1B secr inh -111, ATXN2 expr inh 1.1µM (no result: ATXN viability)
CCOC(=O)c1sc(NC(=O)CCN2CCN(CC)CC2)c(C(=O)OCC)c1C	IL1B secr inh -215, ATXN2 expr inh inconclusive, ATXN viability inconclusive
Cc1cc(C)n(-c2ccc(NC(=O)C3CCCCN3C(=O)c3ccoc3C)cc2)n1 (stereo not given)	none (no result: ATXN2 expr inh)
O=C(Cn1ncc2c3ccccc3n(Cc3cccc(Cl)c3)c2c1=O)NCc1cccs1	USP1 inh inconclusive (no result: USP2a block, IL1B secr inh)
CCC1(CC)NC(=O)N(CC(=O)OC(C)C(=O)Nc2cc([N+](=O)[O-])ccc2OC)C1=O (stereo not given)	none
Cc1ccc(NS(=O)(=O)Cc2ccccc2)cc1Cl	IL1B secr inh -86
CN(C)c1ccc(/C=C(\C#N)C(=O)c2ccccc2)cc1	USP1 inh 14µM
Cc1cc(C)cc(NC(=O)C2CCCN(c3nnc(C)c4c(C)n(-c5ccccc5)nc34)C2)c1 (stereo not given)	ATXN2 expr inh inconclusive, ATXN viability inconclusive (no result: USP2a block, IL1B secr inh)
O=C(Cc1ccccc1)Nc1cccc(-c2cn3cccnc3n2)c1	none (no result: USP2a block, IL1B secr inh)
Cc1ncoc1C(=O)N1CCc2c([nH]c3ccccc23)C1C1CCCCC1 (stereo not given)	none
Cc1cc(C(=O)COC(=O)c2ccc(O)cc2O)c(C)n1-c1ccccc1	IL1B secr inh -81, ATXN viability inconclusive
O=S(=O)(CCN1CCSCC1)c1ccc(Cl)cc1	IL1B secr inh -73.1, ATXN viability inconclusive
c1ccc(-c2cn(-c3ccccc3)c3ncnc(NCCCN4CCOCC4)c23)cc1	IL1B secr inh -85.7 (no result: ATXN2 expr inh)
CCC1(C2CCN(Cc3ccc(OC)cc3)CC2)NC(=O)N(CC2COc3ccccc3O2)C1=O (stereo not given)	none (no result: USP2a block, USP1 inh, IL1B secr inh, ATXN2 expr inh)
CCC1CN(CC(=O)NCc2cc(C)n(C)n2)Cc2cc(OC)ccc2O1 (stereo not given)	none (no result: USP2a block, USP1 inh, IL1B secr inh, ATXN2 expr inh)
CC1=C(C(=O)N(C(C)C)C(C)C)CC(CC(=O)NCc2cccs2)C(=O)N1CCC1=CCCCC1 (stereo not given)	ATXN viability inconclusive (no result: USP2a block, USP1 inh)
O=C(Nc1ccc(/C=C/c2ccc(NC(=O)c3cc(S(=O)(=O)O)c4cccnc4c3O)cc2S(=O)(=O)O)c(S(=O)(=O)O)c1)c1cc(S(=O)(=O)O)c2cccnc2c1O	none (no result: USP2a block, USP1 inh, IL1B secr inh, ATXN2 expr inh)
COCCCNCCCCOc1ccccc1-c1ccccc1	none
CCC(C)(C)n1nnnc1C(c1cc2cc(C)cc(C)c2[nH]c1=O)N1CCCC1 (stereo not given)	IL1B secr inh -51
CCOC(=O)C(=Cc1ccc(-n2cncn2)cc1)C(=O)OCC	IL1B secr inh -99, ATXN2 expr inh inconclusive, ATXN viability inconclusive
OCCn1c(-c2ccc3c(c2)OCO3)csc1=Nc1ccccc1	IL1B secr inh -62

Screens from PubChem.
